# High-throughput results deposited in PubChem BioAssay by several laboratories.
# CCHF vOTU inh-1 = CCHFV vOTU protease inhibition; hit rate 0.55% among 370,000; Pep-AMC fluorescence; inhibition, % at 11.5 µM
# Mtb betalactam = beta-lactam sensitization of Mtb H37Rv. M. tuberculosis H37Rv growth with meropenem, percent inhibition. inhibition, % at 25 µM. hit rate 0.27% among 330,000. AID 434955; call rule not given here;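 further: growth measured after seven days incubation then overnight dye step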
# RecA intein inh = blocks M. tuberculosis RecA intein splicing; P9WHJ3; hit rate 0.75% among 290,000; cell-free RecA intein splicing, fluorescence; inhibition, % (no concentration beside the values); in the data active means inhibition above about 30%
# Rv3671c inh = Rv3671c (M. tuberculosis) protease inhibition | P9WHR9 | inhibition, % at 5.96 µM | hit rate 0.048% among 320,000; in the data active means inhibition above about 38%;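 further: extracellular domain of Rv3671c used as enzyme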
# Target sequence (P9WHR9 whole entry, looked up, the tested form may be a part): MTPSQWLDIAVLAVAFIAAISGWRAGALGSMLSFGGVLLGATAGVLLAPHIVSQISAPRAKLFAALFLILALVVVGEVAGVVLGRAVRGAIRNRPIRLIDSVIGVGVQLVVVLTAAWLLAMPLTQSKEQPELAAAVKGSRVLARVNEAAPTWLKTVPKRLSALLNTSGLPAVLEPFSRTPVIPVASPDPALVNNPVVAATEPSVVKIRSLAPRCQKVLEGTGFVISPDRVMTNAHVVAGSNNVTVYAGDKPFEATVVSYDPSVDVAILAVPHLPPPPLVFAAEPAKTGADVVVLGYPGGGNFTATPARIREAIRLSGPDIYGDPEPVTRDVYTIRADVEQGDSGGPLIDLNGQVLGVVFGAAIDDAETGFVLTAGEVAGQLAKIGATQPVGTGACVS
# UGM FP inh = blocks M. tuberculosis UGM enzyme; purified UGM, fluorescence polarization probe displacement; inhibition, % at 10 µM; P9WIQ1; hit rate 0.06% among 320,000; in the data active means inhibition above about 10%, passing the limit was not always enough
# CCHF vOTU inh-2 = CCHFV vOTU protease inhibition, confirmation; shares compounds with CCHF vOTU inh-1; AID 686976; hit rate 17% among 1,900; inhibition, % at 11.5 µM; Recombinant CCHFV vOTU, Pep-AMC fluorescence
# A number is an active result; - = inactive; . = no result given. A selection: hits, their analogues and other compounds. The true share with any hit is near 1.2%. Unless noted, no stated cut-off is given here; in the data, active means inhibition above about 30%; inactive means the rest.
SMILES,CCHF vOTU inh-1,Mtb betalactam,RecA intein inh,Rv3671c inh,UGM FP inh,CCHF vOTU inh-2
O=C(O)CC(NC(=O)C1c2ccccc2Oc2ccccc21)c1ccc(OC2CCCC2)cc1 (stereo unspecified),32.9,-,-,-,-,-
CC(C)C[C@H](NC(=O)c1[nH]cnc1C(=O)N[C@@H](C)C(=O)OCc1ccccc1)C(=O)OC(C)(C)C,30,-,-,-,-,-
COC1=C(Br)C(=O)c2nc(C)ccc2C1=O,115,.,.,.,.,83
COC(=O)C/C=C/[C@@H](C)[C@H](NC(=O)OCC(Cl)(Cl)Cl)c1ccc(-c2ccccc2)cc1,-,.,.,.,.,.
C[n+]1c2cc(N)ccc2cc2ccc(N)cc21,88,.,.,.,.,54
Cc1ccc(S(=O)(=O)N2[C@@H](c3ccc(C(C)(C)C)cc3)C(C(=O)O)=CC[C@H]2c2ccc(Cl)c(Cl)c2)cc1,-,-,.,-,.,.
COCC#Cc1ccc(CC[C@H]2O[C@H]3CC[C@@H](CO)O[C@H]3C[C@H]2n2cc(C3CC3)nn2)cc1,-,.,.,.,.,.
C=Cc1cnc([N+](=O)[O-])n1C,30.4,.,.,.,.,-
Cc1cc(SCC(=O)NC2CC2)nc2ccccc12,40,-,.,-,-,-
Cc1ccc(S(=O)(=O)N2[C@@H](c3ccc(C(C)(C)C)cc3)C(C(=O)O)=CC[C@H]2c2cccc(Cl)c2)cc1,38,-,.,-,-,-
O=C(CCCCCN1C(=O)C2C3C=CC(C3)C2C1=O)Nc1ccc2ncccc2c1 (stereo unspecified),69,.,.,.,.,-
COC1=C(N)C(=O)c2nc(C)ccc2C1=O,55,.,.,.,.,107
CCOC(=O)c1cc2c(=Cc3ccc(N(C)C)cc3)c3ccccc3n2[n+]1C,97,.,.,.,.,79
O=S(=O)(c1ccc2c(c1)CCCN2)N1CCCC1,-,-,.,-,-,.
CC(=O)N[C@@H]1C[C@@H]2O[C@H](CO)CC[C@@H]2O[C@@H]1CCc1ccc(C#CC2(O)CCCC2)cc1,-,.,.,.,.,.
COCC(=O)OC1CCn2c1nc1c2C(=O)C(C)=C(NC(C)=O)C1=O (stereo unspecified),99.8,.,.,.,.,99.7
CCOc1ccc(NC2=CC(=O)C(=O)c3ccccc32)cc1,91,.,.,.,.,45
CCCCC(=Nc1ccc(N)cc1)C1=C(O)C(C(=O)OC)C(C)(C)CC1=O (stereo unspecified),92,-,-,-,-,-
C[C@H](CCC(=O)N(c1ccccc1)c1ccccc1)CC1CCCCC1,-,.,.,.,.,.
COc1ccccc1/C=C/C=N/NC(=O)c1ccccn1,-,-,-,-,-,.
Cc1cc2c(=Cc3ccc(N(C)C)cc3)c3ccccc3n2[n+]1C,34,.,.,.,.,-
COc1ccc2c(C)cc(SCC(=O)NC3CCCC3)nc2c1,-,-,.,-,-,.
Nc1ccc(N=Nc2ccc(O)cc2)c(N)n1,38,.,.,.,.,-
O=C(c1cccc(I)c1)N1CCC(Oc2cccnc2)CC1,-,.,.,.,.,.
O=C(c1cccc(F)c1)N1CCCC(c2nc(-c3cccs3)no2)C1 (stereo unspecified),-,.,.,.,.,.
SMILES,CCHF vOTU inh-1,Mtb betalactam,RecA intein inh,Rv3671c inh,UGM FP inh,CCHF vOTU inh-2
COc1cc(/C=C/C(=O)OCC(=O)NNC(=O)c2cc(Cl)ccc2OC)ccc1O,-,-,.,-,-,.
O=C(Cn1nnc(-c2cccc(C(F)(F)F)c2)n1)NNS(=O)(=O)c1cccc(C(F)(F)F)c1,32.2,-,.,-,-,-
COc1ccccc1Nc1c([N+](=O)[O-])cncc1[N+](=O)[O-],-,-,-,-,-,.
FC(F)(F)c1ccccc1C(C#Cc1ccccc1)NCc1ccc2c(c1)OCO2 (stereo unspecified),-,.,.,.,.,.
C=CCn1c2ccccc2c2nnc(SCCCn3c(=O)[nH]c4ccccc43)nc21,31,.,.,.,.,-
CCc1nnc(NS(=O)(=O)c2ccc(NC(=S)NC(=O)/C=C/c3ccccc3)cc2)s1,-,-,-,-,-,.
O=C1NC[C@H](Cc2ccccc2)N(C[C@@H]2CCCN2C[C@H](Cc2ccccc2)N2C[C@H](Cc3ccccc3)N(CC3CCCCC3)C(=O)C2=O)C1=O,30,.,.,.,.,-
CCOC(=S)NC(=O)c1sc2ccccc2c1Cl,34,-,-,-,-,-
